Some compounds were tested as several samples or in several runs, with calls that do not always agree. Active and inactive are the calls of the source. The calls were made as follows: active = hit-call score of the fitted dose curve at least 0.9, where 1 is the maximum; inactive = score below 0.9.

The experiment can be described thus: APR_HepG2_MitoMembPot_72hr: Apredica 72-hour HepG2 Assay for Mitochondrial Membrane Potential (AID 2282917). The note with it: imaging, actives raise or lower the signal. The protocol:
APR_HepG2_72hr is a cell-based, multiplexed-readout assay that uses HepG2, a human liver cell line, with measurements taken at 72 hours after chemical dosing in a 384-well plate.APR_HepG2_MitoMembPot_72hr is one of 10 assay component(s) measured or calculated from the APR_HepG2_72hr assay. It is designed to make measurements of dye binding, a form of membrane potential reporter, as detected with fluorescence intensity signals by HCS Fluorescent Imaging technology.Data from the assay component APR_HepG2_MitoMembPot_72hr was analyzed into 1 assay endpoint. This assay endpoint, APR_HepG2_MitoMembPot_72hr, was analyzed with bidirectional fitting relative to DMSO as the negative control and baseline of activity. Using a type of membrane potential reporter, gain or loss-of-signal activity can be used to understand changes in the signaling. Furthermore, this assay endpoint can be referred to as a primary readout, because this assay has produced multiple assay endpoints where this one serves a signaling function. To generalize the intended target to other relatable targets, this assay endpoint is annotated to the cell morphology intended target family, where the subfamily is organelle conformation.
Cells were treated with dimethyl sulfoxide (DMSO) as a solvent control at a final concentration of 0.5% v/v or with compounds in DMSO with a resulting final DMSO concentration of 0.5% v/v. Compound treatment was done at concentrations of 0.39, 0.78, 1.56, 3.12, 6.24, 12.5, 25, 50, 100, and 200 uM in duplicate on each plate. Cells were treated with compounds for 1, 24, or 72 hr. Carbonyl […] m-chloro-phenylhydrazone (CCCP) and taxol were used as positive controls for mitochondrial function and cytoskeletal stability, respectively; DMSO served as the negative control for this experiment. Cells were fixed by the direct addition of 50 uL formaldehyde in Hank's Balanced Salt Solution (HBSS) to a final concentration of 3.7%. After incubation in the fixation medium for 30 min at room temperature (293-298 K), cells were rinsed twice with HBSS and treated with cell permeabilization buffer (16 uL of 0.5% Triton X-100) for 10 min at room temperature (293-298 K) before labeling. For mitochondrial membrane potential and mitochondrial measurements, pre-fixed cells were incubated with 50 uL of MitoTracker Red CMXRos (Invitrogen) at a concentration of 250 nM for 30 min before fixation. In the remaining cases, post-fixed cells were labeled by incubation with a multiplexed mixture of primary antibodies in HBSS for 60 min at room temperature (293-298 K) to detect immunoreactivity of c-Jun (1:500), phospho-histone H3 (1:100), phospho-histone H2A.x (1:200), p53 (1:400), alpha-tubulin (1:200) and Hoechst 33342 (2 ug/mL). Cells were labeled for multiplexed imaging on two separate plates: a) Hoechst 33342, MitoTracker Red, phospho-histone H3, and alpha-tubulin, and b) Hoechst 33342, phospho-histone H2A.x, and c-Jun. A final rinse with HBSS (50 uL) was performed before analysis. The primary and secondary antibodies for the proteins were phospho-histone H3 (rabbit anti-phospho-histone H3 and FITC-donkey anti-rabbit IgG), phospho-histone H2A.x (mouse anti-phospho-histone H2A.x and FITC-donkey anti-mouse IgG), c-Jun (rabbit anti-phospho-c-Jun and Cy3-donkey anti-rabbit IgG), p53 (sheep anti-p53 and Cy5-donkey anti-sheep IgG), alpha-tubulin (mouse anti-alpha-tubulin and Cy5-donkey anti-mouse IgG). These antibodies are available as the CellCiphr HepG2 assay kit (Millipore).Digital images of each well were captured using a Cellomics ArrayScan VTI (Thermo Scientific Cellomics) (0.8 NA objective, 0.63x optical coupler, and XF-93 filter set) at 20x magnification. The images were acquired using the autofocus feature of the ArrayScan instrument, which entails the following steps. First, the camera focuses on channel 1 (Hoechst 33342), where nuclei are identified. Second, a Z offset of 1 um is used for capturing mitochondria (MitoTracker Red). […]
For `COc1cc(-c2ccc(N)c(OC)c2)ccc1N`, the compound was classed as inactive and the half-maximal activity concentration (AC50) was 14.3 µM (active).
Turning to `CC(C)(C)c1cc(O)ccc1O`, the compound was called inactive.
In the case of `CCCCCCCCc1ccc(O)cc1`, the AC50 is 34.6 µM (active).
For `CN(C)N=O`, the compound was classed as inactive.
For the compound `O=C(Nc1ccc2[nH]ccc2c1)c1cc2cc(F)ccc2n1Cc1cccc(F)c1`, the half-maximal activity concentration (AC50) was 1.02 µM (active).
Turning to `CCC(=O)C(CC(C)N(C)C)(c1ccccc1)c1ccccc1` (centres undefined), the result was inactive.
The same measure, in the same setting: the same measure for `Oc1cccc2cccnc12`: “inactive”; for `C[C@@H]1C[C@@H]([C@H](O)CC2CC(=O)NC(=O)C2)C(=O)[C@@H](C)C1`: “inactive”; for `O=C1C2(Cl)C3(Cl)C4(Cl)C(Cl)(Cl)C5(Cl)C3(Cl)C1(Cl)C5(Cl)C24Cl` (centres undefined): “inactive”.
Regarding `CCN1CCC2(CC1)COc1cc3c(cc12)N(C(=O)c1ccc(-c2ccc(-c4nnc(C)o4)cc2C)cc1)CC3`, the AC50 was 75.1 µM (active).
As to `C[C@]12CCC(=O)C[C@@H]1CC[C@@H]1[C@@H]2CC[C@]2(C)[C@@H](O)CC[C@@H]12`, the outcome was inactive.
On the same count and under the same terms, the same measure for `O=C(O)C(F)(F)C(F)(F)C(F)(F)C(F)(F)C(F)(F)C(F)(F)F`: “inactive”.
As to `CC12CC1(C)C(=O)N(c1cc(Cl)cc(Cl)c1)C2=O` (centres undefined), the result was inactive.
Take `Cn1sc(Cl)cc1=O`: the AC50 is 120 µM (active).
Regarding `O=c1[nH]c(=O)[nH]c(=O)[nH]1`, the AC50 was 99.5 µM (active).
For the compound `ClC1(Cl)C2(Cl)C3(Cl)C4(Cl)C(Cl)(Cl)C5(Cl)C3(Cl)C1(Cl)C5(Cl)C24Cl` (centres undefined), the result was inactive.
On the same count and under the same terms, the same measure for `O=C(O)C(Cl)(Cl)Cl`: “inactive”; for `CC(=O)[O][Hg][c]1ccccc1`: “inactive”.
On the same count and under the same terms, the same measure for `Cc1ccccc1N`: “inactive”; for `C=CC(=O)OCCCCCC(C)C`: “inactive”; for `CC(C)(C)CC(C)(C)c1ccc(O)cc1`: “inactive”.
For `CCC(C)(C)c1ccc(O)c(C(C)(C)CC)c1`, the outcome was inactive.
Regarding `O=C(O)C(F)(F)C(F)(F)C(F)(F)C(F)(F)C(F)(F)C(F)(F)C(F)(F)C(F)(F)C(F)(F)C(F)(F)F`, the call was inactive.
Same read-out and setting: the same measure for `CC(C)(c1ccccc1)c1ccc(O)c(C(C)(C)c2ccccc2)c1`: “inactive”; for `ClCC(Cl)CCl`: “inactive”; for `CC(C)(OO)c1ccccc1`: “inactive”.
Still for that read-out and setting: the same measure for `C=C(C)C(=O)[O][Sn]([CH2]CCC)([CH2]CCC)[CH2]CCC`: “inactive”.
With `NC(=O)O`, the compound was called inactive.

Values taken from PubChem BioAssay (EPA / NIEHS).
